Results: PubChem BioAssay (NCI)
About 83,000 compounds went through this panel and 20% of them were active in at least one assay; those are over-represented in the sample as a whole.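 Negative percent growth values reflect cell death: -40 means 40% of the cells present at the start died, and -100 means all died.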 Values without a mark were called inactive. Active and inactive are the calls of the source. How the source made its calls: active means growth percent below 10; inactive means the rest.

Tests used:
Experiment in all cases: NCI-60 one-dose screen, 48 h (100 = growth as untreated, 0 = no growth, -100 = all killed)
Conditions in all cases: 10 µM
T-47D breast = tested on: T-47D breast
BT-549 breast = tested on: BT-549 breast
MDA-MB-435 melanoma = tested on: MDA-MB-435 melanoma
SW-620 colon = tested on: SW-620 colon
MCF7 breast = tested on: MCF7 breast
HCT-116 colon = tested on: HCT-116 colon
HCC-2998 colon = tested on: HCC-2998 colon
KM12 colon = tested on: KM12 colon

| Compound | growth (T-47D breast) | growth (BT-549 breast) | growth (MDA-MB-435 melanoma) | growth (SW-620 colon) | growth (MCF7 breast) | growth (HCT-116 colon) | growth (HCC-2998 colon) | growth (KM12 colon) |
| --- | --- | --- | --- | --- | --- | --- | --- | --- |
| C=CC(=O)Nc1nc(-c2cccc(NS(=O)(=O)c3cccc4c(N(C)C)cccc34)c2)cs1 | 0.269% (active) | -75.6% (active) | -92.4% (active) | -80.6% (active) | -82.1% (active) | -90.3% (active) | -88.1% (active) | -44% (active) |
| CCOC(=O)C1=C(N)N(c2ccccc2)C2=C(C(=O)CC(C)(C)C2)C1c1ccc(Cl)cc1 (stereo not given) | 29.5% | 43.2% | 22% | 27.9% | 17.4% | 18.7% | 42.9% | 17.9% |
| Cc1ccc2nc(-c3ccc(-c4nnc(SCC(=O)Nc5ccc(Cl)cc5)o4)cc3)[nH]c2c1 | 65.1% | 65.9% | 49.1% | 3.49% (active) | -16.1% (active) | 9.37% (active) | 67.5% | 50.8% |
| O=C1N/C(=N\c2nccs2)S/C1=C\c1cccs1 | 22.5% | 44.2% | 41.9% | 30% | 15.4% | 15.5% | 40.8% | 28.1% |
| O=C(NCCCCC(c1ccc(F)cc1)c1ccc(F)cc1)NCCCc1cccnc1 | 5.2% (active) | -16.4% (active) | 11.9% | 17.3% | 13.2% | 3.26% (active) | 29.2% |  |
| CC(=O)c1ccc(Nc2nc(SC(C)C)nc(-c3ccccc3)c2C#N)cc1 | 58.7% | 90.7% | 47.4% | 34.9% | 26.4% | 8.81% (active) | 70.2% | 82.2% |
| N#Cc1c(NC(=O)c2ccc(C(F)(F)F)cc2C(F)(F)F)sc2c1CCC(=O)C2 | -22.7% (active) | -65.3% (active) | -53.6% (active) | -43.7% (active) | -10.6% (active) | 0.663% (active) | -2.99% (active) | -34.2% (active) |
| O=C(CNc1nc(-c2ccccc2)cs1)Nc1ccccc1 | -15.3% (active) | -57.7% (active) | -3.84% (active) | -38.6% (active) | -59.7% (active) | 3.71% (active) | -94.9% (active) | 2.41% (active) |
| CN(C)c1cccc2c(S(=O)(=O)Nc3cccc(-c4csc(NC(=O)CCCCCN5CCN(c6cc7c(cc6F)C(=O)N(C6CCC(=O)NC6=O)C7=O)CC5)n4)c3)cccc12 (stereo not given) | 74.7% | 85.6% | 95.2% | 98.6% | 73.5% | 68.3% | 111% | 104% |
| N#Cc1ccc(-c2nn(-c3ccc(C(=O)O)cc3)cc2CNc2cc(Cl)cc(Cl)c2)cc1 | 25.9% | -1.57% (active) | 40.1% | 49.2% | 27.3% | 12.5% | 9.16% (active) | 18.6% |
| CO[C@H]1CSS[C@@H]1Cn1nc(-c2ccc(Oc3ccccc3)cc2)c2c(N)ncnc21 | 2.61% (active) | 4.49% (active) | -46.5% (active) | 66.4% | 10.2% | 7.35% (active) | 14% | 17.5% |
| CC(C)C1=C[C@@]23CC[C@@H]4[C@](C)(CCC[C@]4(C)C(=O)NCc4ccccc4)[C@H]2C[C@@H]1[C@H]1C(=O)CCC(=O)[C@H]13 | 51.8% | 68.7% | 86% | 85.4% | 42.7% | 60.4% | 90% | 84.6% |
| O=c1c2ccccc2nc(COc2ccccc2)n1/N=C/c1ccc(N2CCOCC2)cc1 | 92.9% | 76.8% | 99.3% | 97.6% | 77.6% | 52.5% | 99.2% | 90.7% |
| O=C(O)CCCCCCCCCCN1C(=O)/C(=C/c2cnc(-c3ccccc3)s2)SC1=S | 74.2% | 106% | 87% | 44.1% | 28.8% | 31.8% | 124% | 24.6% |
| CC(=O)c1cc(C(=O)c2ccc3c(c2)NC(=O)CO3)n2ccc3ccccc3c12 | 75.3% | 78.3% | 80.5% | 93.1% | 64% | 45% | 87.8% | 51.5% |
| N#Cc1ccc(NC(=O)CSc2ccc(-c3ccc(Br)cc3)nn2)cc1 | 46.9% | 70.5% | 65.1% | 91.1% | 56.2% | 64% | 92.9% | 76.7% |

| Compound | growth (T-47D breast) | growth (BT-549 breast) | growth (MDA-MB-435 melanoma) | growth (SW-620 colon) | growth (MCF7 breast) | growth (HCT-116 colon) | growth (HCC-2998 colon) | growth (KM12 colon) |
| --- | --- | --- | --- | --- | --- | --- | --- | --- |
| CCN1CCN(c2ccc(NC(=O)Nc3ccc(-c4cc(C(=O)NC)c5ncccc5n4)cc3)cc2C(F)(F)F)CC1 | 49.4% | -96% (active) | -100% (active) | -100% (active) | -83.1% (active) | -100% (active) | -100% (active) | -98.8% (active) |
| CC(=O)Nc1ccc(-c2cn(-c3cccc(C(=O)Nc4cc(C(F)(F)F)cc(C(F)(F)F)c4)c3)nn2)cn1 | 33.9% | -39.6% (active) | -34.3% (active) | -31.5% (active) | -25% (active) | 10.6% | -62.1% (active) | -27.6% (active) |
| COc1ccc2[nH]c(O)c(N=NC(=O)c3cc(-c4ccc(C)cc4)nc4ccccc34)c2c1 | 69% | 139% | 95.4% | 107% | 61% | 78.1% | 115% | 95.1% |
| Nc1nc(-c2ccccc2)cc(-c2cc3ccccc3nc2Cl)n1 | 73.7% | 82.2% | 94.9% | 62.7% | 18.4% | 33.7% | 103% | 71.7% |
| CN1C(=O)N(C)C2SC(N/N=C/c3ccccc3)=NC21 (stereo not given) | 69.5% | 58.7% | -13.7% (active) | 38.3% | 41% | 51.5% | 81.9% | 46.7% |
| COC(=O)C(Cc1ccc(O)c(O)c1)NC(=O)C(CSC/C=C(\C)CCCC(C)CCCC(C)CCCC(C)C)NC(C)=O (stereo not given) | -0.796% (active) | 23.3% | 30% | 19.8% | 24.4% | 21.2% | 19.3% | 16.4% |
| O=C(CSc1ccc(-c2ccc(Cl)cc2)nn1)Nc1ccc(Cl)c(C(F)(F)F)c1 | 58.3% | 74.6% | 0.967% (active) | 36% | 31.5% | 50.7% | 69.5% |  |
| CC1(C)CC[C@]23CC[C@]4(C)[C@H](CC[C@@H]5[C@@]6(C)CC[C@H](N)C(C)(C)[C@@H]6CC[C@]54C)[C@H]2[C@H]1OC3=O | -78.2% (active) | -97.7% (active) | -96.2% (active) | -73.7% (active) | -80.1% (active) | -98.9% (active) | -92.2% (active) | -86.6% (active) |
| COC1CC(Cn2cc(COc3ccc4ccc(=O)oc4c3)nn2)C(OCc2ccccc2)C(OCc2ccccc2)C1OCc1ccccc1 (stereo not given) | 103% | 122% | 103% | 97.1% | 84.8% | 76.6% | 121% | 109% |
| CCCn1c(=O)c2[nH]c(-c3ccc(OCc4nc5ccc(C)cc5[nH]4)cc3)nc2n(CCC)c1=O | -13.2% (active) | 36.3% | 49.1% | 27.5% | 17.6% | 14.6% | 61.6% | 69.7% |
| O=C(NO)c1ccc(CNc2nc(-c3ccccc3)c3ccccc3n2)cc1 | -13.1% (active) | 18.1% | 4.16% (active) | -58.2% (active) | 7.92% (active) | 4% (active) | -63.9% (active) | 11.6% |
| COc1ccc(C2N(c3ccc(Br)cc3)N=C(C(C)=O)N2[C@H]2[C@H](OC(C)=O)O[C@H](COC(C)=O)[C@@H](OC(C)=O)[C@@H]2OC(C)=O)cc1 (stereo not given in full) | 52.8% | 91.2% | 83.7% | 82.5% | 62.7% | 69% | 75.4% | 70.6% |
| S=c1nc(-c2ccccc2)cc(-c2cc3ccccc3nc2Cl)[nH]1 | 78.1% | 51.9% | -10.8% (active) | 48.3% | 45.1% | 31.5% | 104% | 64.2% |
| CCCn1c(=O)c2[nH]c(-c3ccc(OCc4nc5ccccc5[nH]4)cc3)nc2n(CCC)c1=O | 59.9% | 21.1% | 67% | 46.8% | 17.4% | 5.38% (active) | 64.8% |  |
| N#Cc1c(-c2ccc(Cl)cc2)cc(-c2ccccc2)nc1OCc1ccccc1 | 52.3% | 83.4% | 96.1% | 84% | 53.8% | 53.7% | 95% | 82.6% |
